The nature of test [1]: Cell Viability - Jurkat (AID 426;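 active means dose-dependent loss of cell ATP signal giving a full or clear fitted curve, ranked by lower potency value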; further: potency means the concentration at half of the fitted maximal effect). Conditions: qHTS. Summed up:
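qHTS, 1536-well; Jurkat E6-1, 5000 cells/well, complete medium; cpd 40 hr, 37 °C; CellTiter-Glo 20 min RT; luminescence. AC50 by Hill fit.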
A general note: In qHTS, concentration-response curves come from the screen itself.

Test [2] can be described thus: Cell Viability - HepG2 (AID 433; calls by dose curve;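 further: potency means the concentration at half of the fitted maximal effect; potency for ATP loss meaning cytotoxicity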). Conditions: qHTS. An outline of the steps: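 HepG2 hepatocellular carcinoma cells (1500/well) were treated with compounds for 40 h at 37 °C in complete medium; intracellular ATP was read by CellTiter-Glo luminescence. Data were normalized to DMSO and 100 uM tamoxifen, and AC50 came from Hill fits.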
The target of test [3] is Mitogen-activated protein kinase 10 (Mus musculus) (UniProt Q61831). The test is described as follows: JNK3 AlphaScreen Assay (AID 530; active means well fitted curve in either direction with a large enough effect, not every such curve was filed as active;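 further: kinase came from lysate of stimulated human HepG2 cells; signal reports phosphorylation of biotinylated GST-cJun 1-79 at Ser73 with 10 µM ATP; on the % scale 0 is the no-effect control and ±100 the full control effect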). Conditions: JNK3 lysate, c-Jun phosphorylation; series mostly up to 57.1 µM. Summed up: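 Inhibitors reduce antibody binding to phosphorylated biotin-cJun, lowering AlphaScreen luminescence. Lysates from HepG2 cells pre-activated by IL-1beta plus TNF-alpha supplied JNK3; compounds were titrated.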
A general note: In Alpha technology, singlet oxygen from a donor bead excites a nearby acceptor bead.

The nature of test [4]: Cell Viability - NIH 3T3 (AID 541). Further: nearly all actives have a fitted effect of over 25% in size. Further: potency means the concentration at half of the fitted maximal effect.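 On activity change, negative = cytotoxicity: plate controls were DMSO alone for no effect and tamoxifen positive control for full effect.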 To be noted: NIH 3T3 cell viability, qHTS; activity change, negative = cytotoxicity: at 92.2 µM (top of the series). An outline of the steps:
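Luminescent ATP signal (CellTiter-Glo) served as the viability read-out after NIH 3T3 cells were exposed to compounds over a concentration range for 40 hr at 37 °C. Hill-equation modelling of concentration-response data gave AC50.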

Test [5] is described as follows: Cell Viability - LYMP2-024 (AID 988).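 Further: plate controls were DMSO only for no effect and 92 µM tetraoctylammonium bromide for full effect; nearly all actives have a fitted effect of over 60% in size.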 Conditions: LYMP2-024 lymphoblastoid cell viability; series mostly up to 92.2 µM. An outline of the steps: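 Steps: seed 2500 cells/well, 5 hr 37 C; add compound, 24 hr 37 C; add CellTiter-Glo, 30 min room temperature; read luminescence. AC50 derived by Hill modelling of concentration-dependent ATP loss.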
Test [6] concerns the target Estrogen receptor (Homo sapiens) (UniProt P03372). The test is described as follows: qHTS assay for small molecule antagonists of estrogen receptor alpha signaling (AID 588513; active means well fitted curve in the direction sought with a large enough effect in the signal ratio, with a control signal flat, not every such curve was filed as active; the % refers to the signal ratio; further: on the % scale 0 is the no-effect control and ±100 the full control effect). To be noted: ER-alpha-UAS-bla HEK293, beta-lactamase ratio, antagonist mode; series mostly up to 76.9 µM. Summed up:
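ER-alpha-UAS-bla GripTite HEK 293 cells in medium with 2% charcoal/dextran-treated FBS were preincubated 4 h at 37 C, dosed with compound (1:2 titration), stimulated with 0.5nM 17-beta-estradiol for 18 h, then read by CCF4 beta-lactamase fluorescence.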

The target in test [7] is Glucocorticoid receptor (Homo sapiens) (UniProt P04150). The test is described as follows: qHTS assay for small molecule agonists of glucocorticoid receptor signaling (AID 588532; active means well fitted curve in the direction sought with a large enough effect in the signal ratio, with a control signal flat; the % refers to the signal ratio;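 further: 100% = dexamethasone at 0.1 µM and 0% = DMSO only wells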). Conditions: HeLa MMTV-bla, beta-lactamase ratio, agonist, 18 h; stronger effect = higher value; percent of dexamethasone control, DMSO zero. Summed up:
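Titration series, up to 92 uM, applied to GRE-bla HeLa cells for 18 h at 37 C. Detection by CCF4 FRET substrate after 2 h at RT.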

Test [8] has the same target. Briefly: qHTS assay for small molecule antagonists of glucocorticoid receptor signaling (AID 588533; active means well fitted inhibition curve with a large enough effect in the signal ratio, with a control signal flat, not every such curve was filed as active; the % refers to the signal ratio;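 further: cells stimulated with 2 nM dexamethasone as agonist; on the % scale 0 is the no-effect control and ±100 the full control effect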). To be noted: HeLa MMTV-bla, GRE beta-lactamase ratio, antagonist mode, 18 h; series mostly up to 76.8 µM. Summed up: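 Antagonist-mode qHTS: compound titrations added to GRE-bla HeLa cells, then dexamethasone 2 nM final; 18 h, 37 C. CCF4 FRET fluorescence normalized to dexamethasone and DMSO; IC50 from Hill fit.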

Test [9] in a line: qHTS assay for small molecule antagonists of peroxisome proliferator-activated receptor delta signaling (AID 588535; active means well fitted inhibition curve with a large enough effect in the signal ratio, with a control signal flat, not every such curve was filed as active; the % refers to the signal ratio;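 on max response: cells co-treated with a PPAR-delta agonist as stimulator during compound exposure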). To be noted: HEK293T PPARd-UAS-bla, beta-lactamase FRET ratio, 18 h; 460 nm channel. Summed up:
(§1)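 Reporter: UAS-bla under PPAR-delta response element, HEK293T host. Medium: 2% charcoal/dextran FBS. Dosing: titration, 18 hrs, 37 C. Detection: CCF4, 2 hrs RT, 405 ex/460 and 530 em.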

Test [10] deals with Peroxisome proliferator-activated receptor delta (Homo sapiens) (UniProt Q03181). The description is as above. Conditions: HEK293T PPARd-UAS-bla, beta-lactamase FRET ratio, 18 h; series mostly up to 76.7 µM. Summed up: as §1
Chain of Peroxisome proliferator-activated receptor delta (Homo sapiens) (Q03181 whole entry, looked up): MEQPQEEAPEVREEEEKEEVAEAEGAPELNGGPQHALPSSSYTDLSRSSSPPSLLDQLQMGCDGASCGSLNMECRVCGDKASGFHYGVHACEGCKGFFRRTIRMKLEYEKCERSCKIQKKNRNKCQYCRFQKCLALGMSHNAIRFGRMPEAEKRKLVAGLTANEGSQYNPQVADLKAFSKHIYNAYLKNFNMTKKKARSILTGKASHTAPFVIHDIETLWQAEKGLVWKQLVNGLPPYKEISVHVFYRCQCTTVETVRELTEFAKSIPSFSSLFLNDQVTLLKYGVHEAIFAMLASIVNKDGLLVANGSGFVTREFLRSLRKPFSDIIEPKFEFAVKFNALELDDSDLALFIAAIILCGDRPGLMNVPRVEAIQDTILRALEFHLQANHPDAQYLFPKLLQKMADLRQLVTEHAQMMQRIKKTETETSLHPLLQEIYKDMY
A short description of test [11]: qHTS assay for small molecule agonists of the antioxidant response element (ARE) signaling pathway (AID 651741; active means well fitted activation curve with a large enough effect in the signal ratio; the % refers to the signal ratio; further: potency means the concentration at half of the fitted maximal effect; on activation: % of control where 0% means no effect). To be noted: HepG2 ARE-bla reporter, beta-lactamase FRET ratio, 16 h; series mostly up to 96 µM. An outline of the steps:
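Compounds in DMSO are pinned onto HepG2 ARE-bla cells (2,000/well) that were preincubated 5 h; plates stay 16 h at 37 C, then beta-lactamase activity is detected with LiveBLAzer B/G substrate by fluorescence.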

Test [12] in a line: qHTS assay for small molecule activators of the nuclear factor-kappa B (NF-kB) signaling pathway (AID 651749; active means well fitted activation curve with a large enough effect in the signal ratio; the % refers to the signal ratio; further: % of control where 0% means no effect). Conditions: NF-kB-bla ME-180 cells, beta-lactamase FRET ratio, 16 h; stronger effect = higher value. An outline of the steps: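 Screening used 2,000 ME-180 reporter cells per well exposed to pinned compound (23 nL) or DMSO; after 16 hr at 37C, beta-lactamase expression under NF-kB control was assessed through FRET.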

The nature of test [13]: qHTS assay for small molecule disruptors of the mitochondrial membrane potential - 5 hr assay (AID 651755; calls by dose curve; further: nearly all actives have a fitted effect of over 40% in size; further: potency means the concentration at half of the fitted maximal effect). To be noted: JC-1-type ratio dye; series mostly up to 92.2 µM. Summed up: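 HepG2 cells, attached overnight at 37C, were exposed to compound or DMSO for 5 hr at 37C, 5% CO2. Mito-MPS dye was then added for 30 min, and fluorescence read at 490/535 nm (monomers) and 540/590 nm (aggregates).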

Test [14] addresses Nuclear receptor ROR-gamma (Homo sapiens) (UniProt P51449). Briefly: qHTS assay for small molecule antagonists of the retinoid-related orphan receptor gamma (ROR-gamma) signaling pathway (AID 651802). Further: nearly all actives have a fitted effect of over 60% in size. Further: potency means the concentration at half of the fitted maximal effect. To be noted: ROR-gamma antagonist cell reporter assay; series mostly up to 92.2 µM. An outline of the steps: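 CHO, TET-inducible ROR + RORE-LUC reporter, 1536-well qHTS. Compound pinned, doxycycline added, 16hr 37C/5% CO2. ONE-Glo, 30 min RT, luminescence; signal drop scored as antagonism.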

Test [15] in a line: MultiTox-Fluor Cytotoxicity Assay - LYMP1-002 - Dead Cells (AID 960). Further: nearly all actives have a fitted effect of over 60% in size. To be noted: LYMP1-002 lymphoblastoid cells, dead-cell protease fluorescence; series mostly up to 46.1 µM. An outline of the steps:
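LYMP1-002 cells 2500/well; 5 hr 37 C pre-incubation; compound 16 hr 37 C; MultiTox-Fluor reagent 60 min RT; dead-cell fluor Ex/Em 485/520. Norm. to DMSO (0%) vs 15 uM tetraoctylammonium bromide (100%); Hill AC50.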

The target of test [16] is Peroxisome proliferator-activated receptor gamma (Homo sapiens) (UniProt P37231). Briefly: qHTS assay for small molecule agonists of peroxisome proliferator-activated receptor gamma signaling (AID 588536; active means well fitted curve in the direction sought with a large enough effect in the signal ratio, with a control signal flat, not every such curve was filed as active; the % refers to the signal ratio;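 further: 0% = DMSO basal wells and 100% = rosiglitazone at 2 µM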). Conditions: HEK293 PPARg-UAS-bla, beta-lactamase ratio, 16 h, percent of rosiglitazone response, DMSO as zero; series mostly up to 76.7 µM. Summed up: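 Test agents, titrated, stimulated HEK293 UAS-bla cells overnight (16 h, 37 C). Substrate CCF4 was then added for two hours at room temperature before fluorescence reading.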
Chain of Peroxisome proliferator-activated receptor gamma (Homo sapiens) (P37231 whole entry, looked up): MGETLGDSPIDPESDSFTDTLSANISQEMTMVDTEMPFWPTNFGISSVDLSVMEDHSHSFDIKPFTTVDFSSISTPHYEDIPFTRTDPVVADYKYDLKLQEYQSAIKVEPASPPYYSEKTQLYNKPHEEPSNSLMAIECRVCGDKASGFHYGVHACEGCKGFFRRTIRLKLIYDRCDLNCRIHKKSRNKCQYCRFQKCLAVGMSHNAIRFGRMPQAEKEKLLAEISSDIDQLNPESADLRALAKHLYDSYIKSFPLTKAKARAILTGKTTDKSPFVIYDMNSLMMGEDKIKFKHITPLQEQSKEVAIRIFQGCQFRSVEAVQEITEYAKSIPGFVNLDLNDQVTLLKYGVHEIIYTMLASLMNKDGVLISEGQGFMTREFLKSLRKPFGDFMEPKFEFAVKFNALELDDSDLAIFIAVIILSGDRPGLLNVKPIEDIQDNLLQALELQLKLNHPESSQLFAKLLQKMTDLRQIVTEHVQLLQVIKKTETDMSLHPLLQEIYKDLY

For test [17], the target named is Vitamin D3 receptor (Homo sapiens) (UniProt P11473). Briefly: qHTS assay for small molecule agonists of vitamin D receptor signaling (AID 588543; calls by dose curve;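 further: 0% = DMSO basal and 100% = reference agonist control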). To be noted: HEK293T VDR-UAS-bla, beta-lactamase ratio, 16 h; series mostly up to 76.8 µM. Summed up:
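GeneBLAzer VDR-UAS-bla HEK293T cells in 2% charcoal-stripped FBS medium were dosed with compound titrations for 16 h at 37 °C; CCF4 β-lactamase readout (405 nm ex, 460/530 nm em). EC50 and efficacy from Hill fits, normalized to 50 nM calcitriol (100%) and DMSO (0%).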

Test [18] deals with Tumor necrosis factor (Homo sapiens) (UniProt P01375). The test is described as follows: qHTS assay to identify small molecules that stimulate Tumor Necrosis Factor-alpha (TNF-alpha) secretion (AID 651757; active means well fitted curve in the direction sought with a large enough effect in the signal ratio; the % refers to the signal ratio; further: 0% is about no effect). Conditions: Human cells, HTRF 665/615 ratio; series mostly up to 92.2 µM. Summed up:
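Read-out is HTRF, a TR-FRET sandwich of cryptate- and XL665-labeled anti-TNF-alpha antibodies detecting cytokine secreted by THP-1 cells. Cells had been incubated with test compounds at 37 C for 17 hrs beforehand.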

Test [19] has as its target Peroxisome proliferator-activated receptor gamma (Homo sapiens) (UniProt P37231). Briefly: qHTS assay for small molecule antagonists of peroxisome proliferator-activated receptor gamma signaling (AID 588537; active means well fitted inhibition curve with a large enough effect in the signal ratio, with a control signal flat, not every such curve was filed as active; the % refers to the signal ratio;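 further: reporter cells co-stimulated with 50 nM rosiglitazone agonist during compound treatment; % of control where 0% means no effect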). Conditions: HEK293 PPARg-UAS-bla, beta-lactamase ratio, antagonist mode; series mostly up to 76.8 µM. An outline of the steps: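 We seeded GeneBLAzer HEK293 reporter cells at 3000 per well, allowed 6-6.5 h attachment at 37 C, then co-treated with test compound titrations and 50 nM rosiglitazone overnight (16 h). Inhibition was quantified from 460/530 nm emission ratios.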

Several values for one entry are separate records, joined by “and”; a condition that tells them apart may be missing. Equal entries are not always repeated. Results filed as inconclusive are left out. Activity calls are given as the source filed them. Unless noted, the call rests on the fitted dose curve; in most records, active means well fitted curve in the direction sought with a large enough effect; inconclusive means small, poorly fitted or top-dose-only effect, or another doubt; inactive means no such curve, though single readings can be large; an effect the other way counts as inactive or inconclusive.

Chain of Estrogen receptor (Homo sapiens) (P03372 whole entry, looked up): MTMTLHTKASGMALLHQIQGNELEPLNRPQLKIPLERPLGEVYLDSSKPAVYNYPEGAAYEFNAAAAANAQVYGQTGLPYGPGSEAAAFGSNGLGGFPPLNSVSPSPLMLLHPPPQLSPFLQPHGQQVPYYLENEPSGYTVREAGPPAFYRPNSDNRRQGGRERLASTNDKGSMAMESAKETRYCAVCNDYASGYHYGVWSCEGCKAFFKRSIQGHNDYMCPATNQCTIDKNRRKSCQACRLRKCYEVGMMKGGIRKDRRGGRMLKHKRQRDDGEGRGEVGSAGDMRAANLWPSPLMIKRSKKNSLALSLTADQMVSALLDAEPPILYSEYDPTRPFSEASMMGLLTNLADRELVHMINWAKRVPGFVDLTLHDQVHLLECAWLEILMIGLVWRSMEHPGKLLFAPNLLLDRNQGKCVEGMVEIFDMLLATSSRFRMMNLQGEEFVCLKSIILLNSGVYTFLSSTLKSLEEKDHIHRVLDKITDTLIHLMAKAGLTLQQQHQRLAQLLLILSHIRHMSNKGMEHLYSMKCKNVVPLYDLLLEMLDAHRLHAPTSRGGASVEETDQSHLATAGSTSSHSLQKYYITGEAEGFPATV
Chain of Vitamin D3 receptor (Homo sapiens) (P11473 whole entry, looked up): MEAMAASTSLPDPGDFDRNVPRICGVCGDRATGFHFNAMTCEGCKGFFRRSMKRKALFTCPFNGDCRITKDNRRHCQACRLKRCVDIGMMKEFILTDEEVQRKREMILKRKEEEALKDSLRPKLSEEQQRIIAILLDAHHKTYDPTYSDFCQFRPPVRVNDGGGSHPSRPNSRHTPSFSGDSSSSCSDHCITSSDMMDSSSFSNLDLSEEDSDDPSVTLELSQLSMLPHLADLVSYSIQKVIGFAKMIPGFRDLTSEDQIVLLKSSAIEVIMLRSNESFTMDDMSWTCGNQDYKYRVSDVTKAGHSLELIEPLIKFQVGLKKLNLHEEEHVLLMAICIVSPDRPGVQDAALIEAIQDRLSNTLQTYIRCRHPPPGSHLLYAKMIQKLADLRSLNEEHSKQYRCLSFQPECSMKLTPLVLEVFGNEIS
Chain of Glucocorticoid receptor (Homo sapiens) (P04150 whole entry, looked up): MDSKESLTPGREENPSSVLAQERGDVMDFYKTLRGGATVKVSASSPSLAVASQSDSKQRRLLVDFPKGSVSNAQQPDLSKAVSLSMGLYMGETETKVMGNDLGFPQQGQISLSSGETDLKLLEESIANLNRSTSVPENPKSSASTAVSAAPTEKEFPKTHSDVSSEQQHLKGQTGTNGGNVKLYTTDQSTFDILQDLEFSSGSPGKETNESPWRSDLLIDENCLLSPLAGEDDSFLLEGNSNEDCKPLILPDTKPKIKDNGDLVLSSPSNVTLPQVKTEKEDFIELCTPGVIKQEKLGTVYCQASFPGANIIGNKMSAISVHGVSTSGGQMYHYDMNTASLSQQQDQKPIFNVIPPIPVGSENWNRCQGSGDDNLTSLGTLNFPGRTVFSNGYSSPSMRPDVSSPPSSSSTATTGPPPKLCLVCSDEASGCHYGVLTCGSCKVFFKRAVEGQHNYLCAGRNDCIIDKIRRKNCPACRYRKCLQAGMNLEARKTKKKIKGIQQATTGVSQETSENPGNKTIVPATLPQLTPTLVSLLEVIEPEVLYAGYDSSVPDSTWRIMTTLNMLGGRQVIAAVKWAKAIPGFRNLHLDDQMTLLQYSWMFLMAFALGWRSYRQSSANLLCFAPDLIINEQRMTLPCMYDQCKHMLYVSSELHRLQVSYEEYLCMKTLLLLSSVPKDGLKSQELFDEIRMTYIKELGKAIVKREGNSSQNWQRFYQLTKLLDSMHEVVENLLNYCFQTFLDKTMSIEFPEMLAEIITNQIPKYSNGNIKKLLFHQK
Chain of Nuclear receptor ROR-gamma (Homo sapiens) (P51449 whole entry, looked up): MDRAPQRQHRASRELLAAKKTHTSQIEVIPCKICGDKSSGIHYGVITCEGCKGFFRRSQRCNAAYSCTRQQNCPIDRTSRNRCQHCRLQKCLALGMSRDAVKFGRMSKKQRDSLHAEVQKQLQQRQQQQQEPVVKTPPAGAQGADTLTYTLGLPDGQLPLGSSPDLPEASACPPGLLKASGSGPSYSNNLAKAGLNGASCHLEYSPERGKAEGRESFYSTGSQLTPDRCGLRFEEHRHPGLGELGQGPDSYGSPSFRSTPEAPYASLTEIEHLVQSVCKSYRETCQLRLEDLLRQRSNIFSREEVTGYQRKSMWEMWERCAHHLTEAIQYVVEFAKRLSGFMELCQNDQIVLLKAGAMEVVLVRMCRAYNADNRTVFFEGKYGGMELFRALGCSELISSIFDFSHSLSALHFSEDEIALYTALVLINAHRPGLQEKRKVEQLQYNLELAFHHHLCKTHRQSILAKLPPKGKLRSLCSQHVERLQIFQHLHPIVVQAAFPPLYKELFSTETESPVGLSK
Chain of Tumor necrosis factor (Homo sapiens) (P01375 whole entry, looked up): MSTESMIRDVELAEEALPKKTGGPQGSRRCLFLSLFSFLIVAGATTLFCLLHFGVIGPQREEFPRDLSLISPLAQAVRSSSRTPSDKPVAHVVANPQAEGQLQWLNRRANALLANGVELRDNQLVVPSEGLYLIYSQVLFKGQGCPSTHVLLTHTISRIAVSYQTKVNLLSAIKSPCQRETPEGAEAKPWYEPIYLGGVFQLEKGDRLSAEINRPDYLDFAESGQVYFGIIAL

Consider `O=[N+]([O-])c1c(Cl)c(Cl)c(Cl)c(Cl)c1Cl`, for which the Potency is > 92 µM (inactive) in test [1]; > 92 µM (inactive) in test [2]; 31.6 µM (active) in test [4]; 37.6 µM (active) and 24.3 µM (active) in test [11]. Moreover, the Potency result in test [3], in test [5], in test [6], in [13] and in [14] was “inactive” in each case. Further, the activation in [7] was -3.84% (inactive) and -0.795% (inactive); in test [12], -2.45% (inactive) and -1.33% (inactive). Further, the result in [8] and in test [10] was inactive. In addition, in test [9], the max response was 0.973%.
With `Nc1cc(Cl)ccc1O`, the Potency in test [2] is > 92 µM (inactive); in test [11], 10.6 µM (active); in [13] it was 33.5 µM (active). The Potency result in test [3], in [15], in test [5], in [6] and in [14] was “inactive” in each case. For the same compound, the activation was 3.82% (inactive) in test [7] and -0.288% (inactive) in test [12]. Also, in [9], the max response was -44.8%. In addition, the outcome in test [10], in [16] and in [17] was inactive.
For `ClCC(Cl)Cl`, in [1], the Potency is > 92 µM (inactive). Moreover, the Potency entry in [4], in test [11], in test [13] and in test [14] was “inactive” in each case. Further, the max response in [9] is -51.8%. Further, the outcome in test [10], in test [16] and in test [18] was inactive.
As to `Nc1ccc([N+](=O)[O-])cc1N`, the Potency in [2] is > 92 µM (inactive); in test [11], 3.76 µM (active) and 2.73 µM (active); in [14] it was 42.2 µM (active). Further, the Potency entry in [3], in test [5], in test [19] and in test [13] was “inactive” each time. Further, the max response in [9] is 3.68%. For the same compound, the result in test [17] was inactive.
For `N#C/C=C/C#N`, the Potency is 20.8 µM (active) in test [1], > 92 µM (inactive) in test [2], 37.6 µM (active) in test [11] and 23.7 µM (active) in test [14]. The Potency result in test [3], in test [15] and in test [6] was “inactive” throughout. Besides, the activity change, negative = cytotoxicity in test [4] was -156% (active). Further, the result in test [8], in [17] and in test [18] was inactive.
As for `Oc1cc(Cl)c(Cl)c(Cl)c1Cl`, the Potency in test [1] was 54.1 µM (active); in [2], 53.3 µM (active); in test [14] it was 23.7 µM (active). The Potency entry in test [3] and in test [5] was “inactive” each time. Moreover, in test [7], the activation was 5.92% (inactive).

The values above are taken from PubChem BioAssay (NCATS).
